Source: PubChem BioAssay (NCATS)
Results filed as inconclusive are left out. Calls of active or inactive are those of the source. Calls follow the shape of the dose curve; as a rule, active = well fitted cell-killing curve with a large enough effect; inconclusive = small, poorly fitted or top-dose-only effect, or effect the other way; inactive = flat fitted curve, though single readings scatter. Where a SMILES comes first, the peptide text is derived from it. The star is where a group is joined. AFC = O=c1cc(C(F)(F)F)c2ccc(N*)cc2o1

Columns and labels:
Experiment in all cases: Primary qHTS to identify gynecologic anti-cancer compounds using libraries of approved drugs and bioactive compounds (AID 1345084); also: nearly all actives have a fitted effect of over 55% in size
Settings in all cases: Gynecologic cancer cell panel viability, ATPlite luminescence, 48 h; series mostly up to 57.5 µM
JEG-3 = test system: JEG-3
Summary of the method: (§1)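 Cells, 1,000 per well, plated 16 h, then exposed 48 h at 37 C to compounds. Viability by ATPlite luminescence after 15 min at room temperature.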

OV90 = test system: OV90
Summary of the method: as §1

PA-1 = test system: PA-1
Summary of the method: as §1

SKOV3 = test system: SKOV3
Summary of the method: as §1

Tov-21-G = test system: Tov-21-G
Summary of the method: as §1

Tov112D = test system: Tov112D
Summary of the method: as §1
% is scaled to controls: 0 for no effect and ±100 for the full control effect.

C=CC1C(O[C@@H]2O[C@H](CO)[C@@H](O)[C@H](O)[C@H]2O)OC=C(C(=O)OC)C1Cc1nccc2c1[nH]c1ccccc12 (some centres not stated)
inactive: Potency (JEG-3) | Potency (OV90) | Potency (PA-1) | Potency (SKOV3) | Potency (Tov-21-G) | Potency (Tov112D)

CC(O)(CC(=O)O)CC(=O)O[C@@H]1[C@@H](O)[C@H](OCCc2ccccc2)O[C@H](CO)[C@H]1O (some centres not stated)
inactive: Potency (JEG-3) | Potency (OV90) | Potency (PA-1) | Potency (SKOV3) | Potency (Tov-21-G) | Potency (Tov112D)

NCCOCCOCCNC(=O)Cc1ccc(Nc2nc(NCc3ccc(F)cc3)nc(NCC3CCCCC3)n2)cc1
inactive: Potency (JEG-3) | Potency (OV90) | Potency (PA-1) | Potency (SKOV3) | Potency (Tov-21-G) | Potency (Tov112D)

CC(C)(O)C1=CCC23COC(C2)C(O)(C(=O)O)CCC13 (configuration not stated)
inactive: Potency (JEG-3) | Potency (OV90) | Potency (PA-1) | Potency (SKOV3) | Potency (Tov-21-G) | Potency (Tov112D)

COc1ccccc1CC(C(=O)O)N(C)C(=O)c1ccccc1 (configuration not stated)
inactive: Potency (JEG-3) | Potency (OV90) | Potency (PA-1) | Potency (SKOV3) | Potency (Tov-21-G) | Potency (Tov112D)

CC(=O)O[C@H]1CC[C@@]2(CI)C(=CC[C@@H]3[C@@H]2CC[C@]2(C)[C@@H]([C@H](C)CCCC(C)C)CC[C@@H]32)C1
inactive: activity change, negative = cytotoxicity (JEG-3) -2.55% [at 11.6 µM] | activity change, negative = cytotoxicity (OV90) -2.38% [at 11.6 µM] | activity change, negative = cytotoxicity (PA-1) 22.4% [at 11.6 µM] | activity change, negative = cytotoxicity (SKOV3) 5.27% [at 11.6 µM] | activity change, negative = cytotoxicity (Tov-21-G) 10.3% [at 11.6 µM] | activity change, negative = cytotoxicity (Tov112D) 11.8% [at 11.6 µM]

C/C=C(\C)C(=O)OC[C@H]1O[C@H](O[C@H]2O[C@H](CO)[C@@H](OC(=O)/C(C)=C/C)[C@H](O)[C@H]2O[C@@H]2O[C@H](CO)[C@@H](O)[C@H](O)[C@H]2O)[C@H](O[C@@H]2O[C@H](CO)[C@@H](O)[C@H](O)[C@H]2O)[C@@H](O)[C@@H]1O
inactive: activity change, negative = cytotoxicity (JEG-3) 2.7% [at 11.6 µM] | activity change, negative = cytotoxicity (OV90) 8.14% [at 11.6 µM] | activity change, negative = cytotoxicity (PA-1) 33.8% [at 11.6 µM] | activity change, negative = cytotoxicity (SKOV3) 3.25% [at 11.6 µM] | activity change, negative = cytotoxicity (Tov-21-G) 22.3% [at 11.6 µM] | activity change, negative = cytotoxicity (Tov112D) 9.9% [at 11.6 µM]

CC(=O)O[C@@H]1C[C@]2(C)[C@@]3(CCC4[C@@]5(C)CC[C@H](O[C@@H]6O[C@H](C(=O)O)[C@@H](O)[C@H](O[C@@H]7O[C@H](CO)[C@H](O)[C@H](O)[C@H]7O[C@@H]7O[C@@H](C)[C@H](O)[C@@H](O)[C@H]7O[C@@H]7OC[C@](O)(CO)[C@H]7O)[C@H]6O[C@@H]6O[C@H](CO)[C@H](O)[C@H](O)[C@H]6O)C(C)(C)C5CC[C@]42C)O[C@@H](O)[C@]12C3CC(C)(C)[C@@H](OC(=O)/C=C/c1ccc(O)c(O)c1)[C@@H]2OC(=O)/C=C/c1ccccc1 (some centres not stated)
inactive: activity change, negative = cytotoxicity (JEG-3) -2.17% [at 6.55 µM] | activity change, negative = cytotoxicity (OV90) -7.75% [at 6.55 µM] | activity change, negative = cytotoxicity (PA-1) 24% [at 6.55 µM] | activity change, negative = cytotoxicity (SKOV3) 3.32% [at 6.55 µM] | activity change, negative = cytotoxicity (Tov-21-G) 17% [at 6.55 µM] | activity change, negative = cytotoxicity (Tov112D) 6.15% [at 6.55 µM]

CC1(C)CC[C@]2(C(=O)O[C@@H]3O[C@H](CO)[C@@H](O)[C@H](O)[C@H]3O)CC[C@]3(C)C(=CCC4[C@@]5(C)C[C@@H](O)[C@H](O)C(CO)(CO)C5CC[C@]43C)C2[C@@H]1O (some centres not stated)
inactive: Potency (JEG-3) | Potency (OV90) | Potency (PA-1) | Potency (SKOV3) | Potency (Tov-21-G) | Potency (Tov112D)

OCCc1ccc(O[C@@H]2O[C@H](CO)[C@@H](O)[C@H](O)[C@H]2O)c(O)c1
inactive: Potency (JEG-3) | Potency (OV90) | Potency (PA-1) | Potency (SKOV3) | Potency (Tov-21-G) | Potency (Tov112D)

CC1(C)CCC(C)(C)c2cc([C@@H](O)C(=O)Nc3ccc(C(=O)O)cc3F)ccc21
inactive: Potency (JEG-3) | Potency (OV90) | Potency (PA-1) | Potency (SKOV3) | Potency (Tov-21-G) | Potency (Tov112D)

CC(=O)N[C@@H](CC(C)C)C(=O)N[C@@H](CCC(=O)O)C(=O)N[C@@H](CCC(=O)O)C(=O)N[C@@H](CC(=O)O)C(=O)Nc1ccc2c(C(F)(F)F)cc(=O)oc2c1 (Ac-LEED-{AFC})
inactive: Potency (JEG-3) | Potency (OV90) | Potency (PA-1) | Potency (SKOV3) | Potency (Tov-21-G) | Potency (Tov112D)

N[C@@H](CC(=O)N1CCn2c(nnc2C(F)(F)F)C1)Cc1[nH]nc2c(F)c(F)ccc12
inactive: Potency (JEG-3) | Potency (OV90) | Potency (PA-1) | Potency (SKOV3) | Potency (Tov-21-G) | Potency (Tov112D)

C/C(=C/CO)CC[C@@H]1[C@@]2(C)CCC[C@](C)(C(=O)O)C2CC[C@@]1(C)O (some centres not stated)
inactive: Potency (JEG-3) | Potency (OV90) | Potency (PA-1) | Potency (SKOV3) | Potency (Tov-21-G) | Potency (Tov112D)

CC1CCC2C(C)(C)C(O)CCC2(C)C12Cc1c(O)cc3c(c1O2)C(N)=NC3 (configuration not stated)
inactive: Potency (JEG-3) | Potency (OV90) | Potency (PA-1) | Potency (SKOV3) | Potency (Tov-21-G) | Potency (Tov112D)

CCOC(=O)c1c(C)nn(-c2cccc([N+](=O)[O-])c2)c1C
inactive: Potency (JEG-3) | Potency (OV90) | Potency (PA-1) | Potency (SKOV3) | Potency (Tov-21-G) | Potency (Tov112D)

C=C1[C@@H]2[C@H]3OC(=O)C(=C)[C@@H]3CC[C@@](C)(O)[C@@H]2C[C@@H]1O[C@@H]1O[C@H](CO)[C@@H](O)[C@H](O)[C@H]1O
inactive: Potency (JEG-3) | Potency (OV90) | Potency (PA-1) | Potency (SKOV3) | Potency (Tov-21-G) | Potency (Tov112D)

CC1CC(O)C2(C)C(C(=O)O)=CCCC2C1(C)CCc1ccoc1 (configuration not stated)
inactive: Potency (JEG-3) | Potency (OV90) | Potency (PA-1) | Potency (SKOV3) | Potency (Tov-21-G) | Potency (Tov112D)

C/C(=C/CCC(CO)C1CCC2(C)C3CCC4C(C)(C)C(OC5OC(CO)C(O)C(O)C5O)CC(O)C45CC35CCC12C)COC1OC(CO)C(O)C(O)C1O (configuration not stated)
inactive: Potency (JEG-3) | Potency (OV90) | Potency (PA-1) | Potency (SKOV3) | Potency (Tov-21-G) | Potency (Tov112D)

C=C1C(=O)O[C@H]2[C@H]1[C@@H](OC(=O)C(C)CO)C[C@@]1(C)[C@H](O)CCC(=O)[C@H]21 (some centres not stated)
inactive: Potency (JEG-3) | Potency (OV90) | Potency (PA-1) | Potency (SKOV3) | Potency (Tov-21-G) | Potency (Tov112D)

O=C(NC[C@H](O)CN1CCc2ccccc2C1)c1cc(NC2COC2)ncn1
inactive: Potency (JEG-3) | Potency (OV90) | Potency (PA-1) | Potency (SKOV3) | Potency (Tov-21-G) | Potency (Tov112D)

C=C1CC/C=C(/CO)C(=O)C[C@@H]2[C@@H]1CC2(C)C
inactive: Potency (JEG-3) | Potency (OV90) | Potency (PA-1) | Potency (SKOV3) | Potency (Tov-21-G) | Potency (Tov112D)
